About 30 (0.07%) of roughly 44,000 compounds were called active. Inconclusive results (about 1%) are left out. No stated cut-off is given here; in the data, active means inhibition above about 54% (passing the limit was not always enough); inconclusive means no clear call, values can overlap the other calls. The full list was thinned out, with actives kept by preference.
Each compound was assayed against Histone-lysine N-methyltransferase NSD2 (Homo sapiens) (UniProt O96028) (assay: inhibitors of human NSD2, primary screen, biochemical, plate reader, single point (AID 624260;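 further: inhibitors reduce the monomethyl H3K36 fluorescence signal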)). Conditions: NSD2-SET H3K36me1 DELFIA fluorescence, at 12.5 µM, hits give high values.
Sequence of Histone-lysine N-methyltransferase NSD2 (Homo sapiens) (O96028 whole entry, looked up): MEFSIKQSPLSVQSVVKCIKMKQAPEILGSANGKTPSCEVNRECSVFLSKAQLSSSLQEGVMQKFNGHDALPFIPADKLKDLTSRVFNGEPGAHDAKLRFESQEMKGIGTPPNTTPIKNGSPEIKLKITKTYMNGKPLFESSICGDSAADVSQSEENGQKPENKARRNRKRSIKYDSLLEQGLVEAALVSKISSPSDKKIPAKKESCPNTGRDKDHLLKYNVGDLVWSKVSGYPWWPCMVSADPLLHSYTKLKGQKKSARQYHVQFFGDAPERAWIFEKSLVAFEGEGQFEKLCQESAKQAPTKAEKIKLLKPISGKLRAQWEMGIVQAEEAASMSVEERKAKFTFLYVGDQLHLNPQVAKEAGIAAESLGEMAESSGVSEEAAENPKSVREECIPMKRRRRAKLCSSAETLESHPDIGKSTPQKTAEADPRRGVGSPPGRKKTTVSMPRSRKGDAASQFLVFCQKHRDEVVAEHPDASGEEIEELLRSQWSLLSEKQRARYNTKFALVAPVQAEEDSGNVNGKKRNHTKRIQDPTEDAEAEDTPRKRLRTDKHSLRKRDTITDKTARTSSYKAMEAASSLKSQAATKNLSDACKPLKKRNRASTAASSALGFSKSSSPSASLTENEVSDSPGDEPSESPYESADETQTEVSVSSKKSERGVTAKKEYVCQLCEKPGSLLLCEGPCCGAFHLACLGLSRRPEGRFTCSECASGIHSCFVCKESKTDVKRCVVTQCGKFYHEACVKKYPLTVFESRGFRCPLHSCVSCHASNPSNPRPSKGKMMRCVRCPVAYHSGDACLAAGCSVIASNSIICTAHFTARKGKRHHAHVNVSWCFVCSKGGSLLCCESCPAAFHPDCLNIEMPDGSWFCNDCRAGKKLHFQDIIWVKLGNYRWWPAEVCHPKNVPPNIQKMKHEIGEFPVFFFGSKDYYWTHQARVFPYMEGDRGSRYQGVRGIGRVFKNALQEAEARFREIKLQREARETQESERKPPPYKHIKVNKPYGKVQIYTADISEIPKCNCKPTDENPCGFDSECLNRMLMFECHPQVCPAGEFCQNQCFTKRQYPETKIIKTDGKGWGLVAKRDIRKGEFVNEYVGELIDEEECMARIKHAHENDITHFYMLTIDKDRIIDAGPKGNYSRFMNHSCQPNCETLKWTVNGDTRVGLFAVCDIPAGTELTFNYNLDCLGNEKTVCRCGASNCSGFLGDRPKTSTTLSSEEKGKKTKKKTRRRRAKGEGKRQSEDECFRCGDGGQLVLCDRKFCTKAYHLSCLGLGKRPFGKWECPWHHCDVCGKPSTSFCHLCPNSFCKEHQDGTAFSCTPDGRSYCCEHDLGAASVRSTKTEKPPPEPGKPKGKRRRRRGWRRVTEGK

inhibition, inactive:
Cc1ccccc1-c1ccc2c(c1)O[C@@H](CN(C)Cc1ccc(C(=O)O)cc1)[C@H](C)CN([C@H](C)CO)S2(=O)=O -1.98%, C[C@H](CO)N1C[C@H](C)[C@H](CN(C)C(=O)Cc2ccccn2)Oc2ncc(-c3cncnc3)cc2C1=O -7.65%, CC(C)CC#Cc1ccc2c(c1)O[C@H](CN(C)C(=O)CC1CC1)[C@@H](C)CN([C@@H](C)CO)S2(=O)=O -15.5%, Cc1ccc(S(=O)(=O)N(C)C[C@@H]2Oc3ccc(NC(=O)C4CCCCC4)cc3CC(=O)N([C@@H](C)CO)C[C@H]2C)cc1 -6.23%, COc1cccc(S(=O)(=O)N(C)C[C@H]2Oc3cc(C#CCN(C)C)ccc3S(=O)(=O)N([C@H](C)CO)C[C@H]2C)c1 1.49%, C[C@H](CO)N1C[C@H](C)[C@H](CN(C)Cc2cccnc2)Oc2ncc(C3=CCCC3)cc2C1=O 1.28%, C/C=C/c1ccc2c(c1)O[C@@H](CN(C)C(=O)C1CCOCC1)[C@H](C)CN([C@H](C)CO)S2(=O)=O 12.8%, CNC[C@H]1Oc2cc(C#CCOC)ccc2S(=O)(=O)N([C@@H](C)CO)C[C@H]1C -0.881%, COCC(=O)N(C)C[C@H]1Oc2ncc(-c3ccc(C)cc3)cc2C(=O)N([C@@H](C)CO)C[C@@H]1C 25.2%, CC(=O)N(C)C[C@H]1Oc2ncc(C#CC3(O)CCCC3)cc2C(=O)N([C@@H](C)CO)C[C@@H]1C 4.16%, C[C@@H]1CN([C@@H](C)CO)C(=O)Cc2cc(NC(=O)CCCCCC(=O)Nc3ccccc3N)ccc2O[C@H]1CN(C)Cc1ccc(Cl)c(Cl)c1 -4.04%, CC(=O)N(C)C[C@@H]1Oc2ncc(-c3ccccc3F)cc2C(=O)N([C@H](C)CO)C[C@@H]1C -4.17%, Cc1ccc(-c2ccc3c(c2)O[C@H](CN(C)C(=O)Nc2ccc(C(F)(F)F)cc2)[C@@H](C)CN([C@H](C)CO)S3(=O)=O)cc1 -7.32%, Cc1ccc(-c2cnc3c(c2)C(=O)N([C@H](C)CO)C[C@H](C)[C@@H](CN(C)S(C)(=O)=O)O3)cc1 4.66%, C[C@@H]1CN([C@@H](C)CO)S(=O)(=O)c2ccc(C#C[C@@H](C)O)cc2O[C@@H]1CN(C)CC1CC1 4.62%, C[C@@H]1CCCCO[C@H](CN(C)Cc2ccc(Cl)c(Cl)c2)[C@@H](C)CN([C@@H](C)CO)C(=O)c2cc(NC(=O)Nc3ccccc3)ccc2O1 -6.5%

— PubChem BioAssay AID624260 (Broad Institute, 2012)
